In the supplement of paper PMC6609913:
Counter-ions that a name gives are not always drawn. ± gives the standard deviation of the averaged measurements. Whole data set: some 1,300 compounds, median “normalised cell viability” near 1, cut for the lowest 2% near 0.14. The sample as a whole holds a higher share of the lowest values than the screen did.

Test system: V-C8 (BRCA2-deficient hamster cells)
Assay: normalised cell viability (fraction of plate median); higher = more viable cells (less toxic)
Settings: 5 µM
Outline: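 BRCA2-deficient hamster V-C8 cells and BRCA2-restored V-C8 cells were plated in 96-well plates, and library drugs were added 24 h later at 5 μM in 100 μl medium. Exposure lasted 3 days in screen 1 and 6 days in screen 2, next to solvent-only wells. Viability was then read by resazurin assay, median-plate normalised and averaged across triplicate wells.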

SMILES | normalised cell viability (treatment time: 3 days) | normalised cell viability (treatment time: 6 days)
N=C(N)c1ccc(OCCCCCOc2ccc(C(=N)N)cc2)cc1 [Pentamidine isethionate] | 0.596 ± 0.07 | 0.597 ± 0.085
CC(=O)[C@@]12O[C@](C)(c3ccccc3)O[C@@H]1C[C@H]1[C@@H]3CCC4=CC(=O)CC[C@]4(C)[C@H]3CC[C@@]12C [Algestone acetophenide] | 0.915 ± 0.05 | 0.945 ± 0.094
c1ccc(CC2=NCCN2)cc1 [Tolazoline hydrochloride] | 1 ± 0.025 | 0.98 ± 0.038
CC(C)/N=c1\cc2n(-c3ccc(Cl)cc3)c3ccccc3nc-2cc1Nc1ccc(Cl)cc1 [Clofazimine] | 0.148 ± 0.0016 | 0.133 ± 0.017
O=C1c2c(O)cccc2Cc2cccc(O)c21 [Anthralin] | 1.03 ± 0.019 | 1.003 ± 0.0083
Cc1ccnc2c1NC(=O)c1cccnc1N2C1CC1 [Nevirapine] | 0.942 ± 0.023 | 0.994 ± 0.039
COc1cc2nc(N(C)CCCNC(=O)C3CCCO3)nc(N)c2cc1OC (stereo unspecified) [Alfuzosin hydrochloride] | 0.987 ± 0.056 | 1.08 ± 0.08
CN1CCN(C(c2ccccc2)c2ccc(Cl)cc2)CC1 (stereo unspecified) [Chlorcyclizine hydrochloride] | 0.947 ± 0.019 | 0.979 ± 0.073
CC(C)(O)c1ccccc1CC[C@@H](SCC1(CC(=O)O)CC1)c1cccc(/C=C/c2ccc3ccc(Cl)cc3n2)c1 [Montelukast] | 1.09 ± 0.11 | 1.1 ± 0.052
Nc1ccn([C@@H]2O[C@H](CO)[C@@H](O)[C@@H]2O)c(=O)n1 [Cytarabine] | 0.206 ± 0.0091 | 0.196 ± 0.022
CC1=C(C(=O)O)N2C(=O)[C@@H](NC(=O)[C@H](N)c3ccccc3)[C@H]2SC1 [Cephalexin monohydrate] | 1.25 ± 0.026 | 1.09 ± 0.1
CC(C)NC[C@@H](O)COc1cccc2ccccc12 [(R)-Propranolol hydrochloride] | 0.914 ± 0.085 | 1.06 ± 0.085
O=C1[C@H](CC[C@H](O)c2ccc(F)cc2)[C@@H](c2ccc(O)cc2)N1c1ccc(F)cc1 [Ezetimibe] | 1.02 ± 0.093 | 1.03 ± 0.022
Clc1ccc(CO/N=C(\Cn2ccnc2)c2ccc(Cl)cc2Cl)c(Cl)c1 [Oxiconazole Nitrate] | 0.807 ± 0.043 | 0.898 ± 0.043
CN1CCN(C2=Nc3ccccc3Oc3ccc(Cl)cc32)CC1 [Loxapine succinate] | 1.17 ± 0.063 | 1.15 ± 0.03
C[C@@H]1NC(=O)NC1=O [Methylhydantoin-5-(L)] | 1 ± 0.089 | 1.07 ± 0.013
CN(C)CCN1C(=O)c2ccccc2N(C)c2ccccc21 [Dibenzepine hydrochloride] | 0.191 ± 0.011 | 0.215 ± 0.0073

SMILES | normalised cell viability (treatment time: 3 days) | normalised cell viability (treatment time: 6 days)
Cc1ccccc1N1C(=O)c2cc(S(N)(=O)=O)c(Cl)cc2NC1C (stereo unspecified) [Metolazone] | 1.11 ± 0.073 | 1.06 ± 0.07
Nc1nc(=S)c2ncn([C@@H]3O[C@H](CO)[C@@H](O)[C@H]3O)c2[nH]1 [Thioguanosine] | 0.307 ± 0.013 | 0.28 ± 0.017
CN[C@@H]1[C@@H](O)[C@@H](O[C@@H]2[C@@H](O)[C@H](O[C@H]3OC(CN)=CC[C@H]3N)[C@@H](N)C[C@H]2N)OC[C@]1(C)O [Sisomicin sulfate] | 0.157 ± 0.0072 | 0.145 ± 0.0056
O=C1CN(/N=C/c2ccc([N+](=O)[O-])o2)C(=O)N1 [Nitrofurantoin] | 0.937 ± 0.025 | 1.15 ± 0.29
CSc1ccc2c(c1)N(CCC1CCCCN1C)c1ccccc1S2 (stereo unspecified) [Thioridazine hydrochloride] | 0.121 ± 0.0035 | 0.0951 ± 0.0067
Clc1ccc(C(Cn2ccnc2)OCc2csc3c(Cl)cccc23)c(Cl)c1 (stereo unspecified) [Sertaconazole nitrate] | 0.737 ± 0.18 | 0.821 ± 0.12
OCCN1CCN(CC/C=C2/c3ccccc3Sc3ccc(Cl)cc32)CC1 [Zuclopenthixol hydrochloride] | 0.605 ± 0.014 | 0.61 ± 0.032
CC(C)NCC(O)COc1ccc(COCCOC(C)C)cc1 (stereo unspecified) [Bisoprolol fumarate] | 1.04 ± 0.044 | 1.16 ± 0.049
CCC(Cc1c(I)cc(I)c(N)c1I)C(=O)O (stereo unspecified) [Iopanoic acid] | 0.999 ± 0.036 | 1.07 ± 0.033
Cc1cccc(N(C)C(=S)Oc2ccc3ccccc3c2)c1 [Tolnaftate] | 1 ± 0.041 | 0.983 ± 0.02
CC(=O)OC[C@H]1O[C@@H]([S-])[C@H](OC(C)=O)[C@@H](OC(C)=O)[C@@H]1OC(C)=O.CCP(CC)CC.[Au+] [Auranofin] | 0.117 ± 0.0046 | 0.141 ± 0.0027
CN(C)CCn1nnnc1SCC1=C(C(=O)O)N2C(=O)[C@@H](NC(=O)Cc3csc(N)n3)[C@H]2SC1 [Cefotiam hydrochloride] | 0.996 ± 0.028 | 1.12 ± 0.093
Cc1cnc(C(=O)NCCc2ccc(S(=O)(=O)NC(=O)NC3CCCCC3)cc2)cn1 [Glipizide] | 1.093 ± 0.0089 | 1.13 ± 0.034
CCC(C)(CN(C)C)OC(=O)c1ccccc1 (stereo unspecified) [Amyleine hydrochloride] | 1.074 ± 0.0072 | 1.02 ± 0.036
C#CCN[C@@H]1CCc2ccccc21 [Rasagiline] | 1.08 ± 0.055 | 1.06 ± 0.038
CCN(CC)C(=O)/C(C#N)=C/c1cc(O)c(O)c([N+](=O)[O-])c1 [Entacapone] | 0.957 ± 0.024 | 1.06 ± 0.059
